The panel holds about 79,000 compounds, 15% with a hit somewhere; the sample as a whole holds those more often. A number with no mark means an inactive call. The source made the active and inactive calls. No stated cut-off is given here; in the data, active means growth inhibition above about 70%; inactive means the rest.

A short description of experiment [1]: NCI Yeast Anticancer Drug Screen. Data for the rad50 strain (AID 155).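 Further: 0% = growth of vehicle-only cultures of the same strain.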 Particulars: S. cerevisiae rad50 strain growth inhibition, hits give high values. The gist of the method: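 Cells are treated with compound, grown, and their growth is then scored against vehicle-only cultures of the same repair-deficient yeast strain.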
The nature of experiment [2]: NCI Yeast Anticancer Drug Screen. Data for the mec2-1 strain (AID 157). Particulars: S. cerevisiae mec2-1 strain, hits give high values. The method, boiled down:
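Cells of the genetically defined mec2-1 yeast strain are incubated with test compound. Inhibition of growth is calculated against vehicle-treated controls.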

A short description of experiment [3]: NCI Yeast Anticancer Drug Screen. Data for the sgs1 mgt1 strain (AID 161).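 Further: 0% = growth of cultures given vehicle only.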 Particulars: S. cerevisiae sgs1 mgt1 strain, hits give high values. The method, boiled down:
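Mutant yeast exposed to compound; growth scored against vehicle-only wells.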

The nature of experiment [4]: NCI Yeast Anticancer Drug Screen. Data for the cln2 rad14 strain (AID 165).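 Further: 0% = growth equal to vehicle treated cultures.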 Particulars: S. cerevisiae cln2 rad14 strain, hits give high values. The method, boiled down:
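The screen exposed genetically defined yeast (cln2 rad14) to test compounds and scored growth inhibition relative to vehicle-treated controls.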

Experiment [5] can be described thus: NCI Yeast Anticancer Drug Screen. Data for the bub3 strain (AID 167). Particulars: S. cerevisiae bub3 mutant strain, hits give high values. The gist of the method: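 Part of a panel of yeast mutants defective in DNA damage repair or cell cycle regulation. Each strain is grown with compound, and inhibition is calculated relative to solvent-treated cultures.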
The nature of experiment [6]: NCI Yeast Anticancer Drug Screen. Data for the mlh1 rad18 strain (AID 175). The note with it: S. cerevisiae mlh1 rad18 strain growth inhibition, hits give high values. The method, boiled down: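 Compound-treated yeast growth, normalised to vehicle controls. Strain bears defined DNA repair mutations.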
Setting [7] is: at 5.0 µM (retest, dose inferred, filed as 0.5).
The mark [8] stands for this setting: at 50.0 µM (retest, dose inferred, filed as 5.0).

As for `CCN(CC)c1ccc(NC(C(=O)c2ccccc2)c2ccc3c(c2)OCO3)cc1` (stereo not drawn), the growth inhibition in experiment [1] (setting [7]) was -23%; in experiment [1] (setting [8]) it was -26%; in experiment [1] (at 50.0 µM) it was 27.2%; in experiment [2] (setting [7]), -3%; in experiment [2] (setting [8]), 5%; in experiment [2] (at 50.0 µM) it was 32.7%. Moreover, the growth inhibition was -23% in experiment [3] (setting [7]); 14% in experiment [3] (setting [8]); 46.1% in experiment [3] (at 50.0 µM); -1% in experiment [4] (setting [7]); -10% in experiment [4] (setting [8]); -8.35% in experiment [4] (at 50.0 µM). The growth inhibition in experiment [5] (setting [7]) was 3%; in experiment [5] (setting [8]) it was 14%; in experiment [5] (at 50.0 µM) it was 25.9%; in experiment [6] (setting [7]) it was -4%; in experiment [6] (setting [8]), 12%; in experiment [6] (at 50.0 µM), 42.5%.
In the case of `Oc1c2c(c(O)c3ncccc13)C1C=CC2CC1` (stereo not drawn), the growth inhibition in experiment [1] (setting [7]) was -5%; in experiment [1] (setting [8]) it was 99% (active); in experiment [1] (at 50.0 µM) it was 97.7% (active); in experiment [2] (setting [7]), 0%; in experiment [2] (setting [8]), 99% (active); in experiment [2] (at 50.0 µM), 97.1% (active). For the same compound, the growth inhibition in experiment [3] (setting [7]) is -5%; in experiment [3] (setting [8]), 98% (active); in experiment [3] (at 50.0 µM) it was 99.3% (active); in experiment [4] (setting [7]) it was -25%; in experiment [4] (setting [8]), 98% (active); in experiment [4] (at 50.0 µM) it was 84.8% (active). Further, the growth inhibition was 2% in experiment [5] (setting [7]); 99% (active) in experiment [5] (setting [8]); 97.7% (active) in experiment [5] (at 50.0 µM); -4% in experiment [6] (setting [7]); 99% (active) in experiment [6] (setting [8]); 98.3% (active) in experiment [6] (at 50.0 µM).
For the compound `Cc1cc(N=Nc2ccncc2C)ccc1N`, the growth inhibition is -69% in experiment [1] (setting [7]); 98% (active) in experiment [1] (setting [8]); 92.5% (active) in experiment [1] (at 50.0 µM); -50% in experiment [2] (setting [7]); 87% (active) in experiment [2] (setting [8]); 52.5% in experiment [2] (at 50.0 µM). Moreover, the growth inhibition in experiment [3] (setting [7]) was -34%; in experiment [3] (setting [8]), 98% (active); in experiment [3] (at 50.0 µM) it was 75.6% (active); in experiment [4] (setting [7]), -45%; in experiment [4] (setting [8]), 92% (active); in experiment [4] (at 50.0 µM), 48.9%. Besides, the growth inhibition was -40% in experiment [5] (setting [7]); 98% (active) in experiment [5] (setting [8]); 89% (active) in experiment [5] (at 50.0 µM); -72% in experiment [6] (setting [7]); 96% (active) in experiment [6] (setting [8]); 66.7% in experiment [6] (at 50.0 µM).
For the compound `Nc1cc(F)cc(F)c1[N+](=O)[O-]`, the growth inhibition is 4% in experiment [1] (setting [7]); 21% in experiment [1] (setting [8]); 41% in experiment [1] (at 50.0 µM); 4% in experiment [2] (setting [7]); 22% in experiment [2] (setting [8]); 0.45% in experiment [2] (at 50.0 µM). Besides, the growth inhibition in experiment [3] (setting [7]) was 1%; in experiment [3] (setting [8]) it was 18%; in experiment [3] (at 50.0 µM), 53.3%; in experiment [4] (setting [7]), -1%; in experiment [4] (setting [8]) it was 6%; in experiment [4] (at 50.0 µM) it was -15.4%. The growth inhibition in experiment [5] (setting [7]) was -1%; in experiment [5] (setting [8]), 19%; in experiment [5] (at 50.0 µM) it was -1.5%; in experiment [6] (setting [7]) it was 7%; in experiment [6] (setting [8]), 26%; in experiment [6] (at 50.0 µM) it was 79.7% (active).
`Clc1ccc(SSN2CCCCC2)cc1`: the growth inhibition in experiment [1] (setting [7]) was 2%; in experiment [1] (setting [8]) it was 65%; in experiment [1] (at 50.0 µM), 89% (active); in experiment [2] (setting [7]), -1%; in experiment [2] (setting [8]), 45%; in experiment [2] (at 50.0 µM), 80.3% (active). Further, the growth inhibition in experiment [3] (setting [7]) was 2%; in experiment [3] (setting [8]), 82% (active); in experiment [3] (at 50.0 µM), 87.8% (active); in experiment [4] (setting [7]), 6%; in experiment [4] (setting [8]) it was 17%; in experiment [4] (at 50.0 µM), 7.1%. Further, the growth inhibition in experiment [5] (setting [7]) is -1%; in experiment [5] (setting [8]) it was 70% (active); in experiment [5] (at 50.0 µM) it was 77.7% (active); in experiment [6] (setting [7]), 3%; in experiment [6] (setting [8]) it was 84% (active); in experiment [6] (at 50.0 µM), 88.4% (active).
For the compound `c1ccc(N=c2sc3ccccc3sc2=Nc2ccccc2)cc1`, the growth inhibition in experiment [1] (setting [7]) is 94% (active); in experiment [1] (setting [8]), 32%; in experiment [1] (at 50.0 µM), 51%; in experiment [2] (setting [7]), 56%; in experiment [2] (setting [8]), 50%; in experiment [2] (at 50.0 µM), 32.4%. The growth inhibition in experiment [3] (setting [7]) was 71% (active); in experiment [3] (setting [8]), 60%; in experiment [3] (at 50.0 µM), 21.8%; in experiment [4] (setting [7]), 96% (active); in experiment [4] (setting [8]) it was 69%; in experiment [4] (at 50.0 µM) it was 59.5%. Also, the growth inhibition in experiment [5] (setting [7]) was 93% (active); in experiment [5] (setting [8]) it was 76% (active); in experiment [5] (at 50.0 µM) it was 31.7%; in experiment [6] (setting [7]), 93% (active); in experiment [6] (setting [8]) it was 56%; in experiment [6] (at 50.0 µM), -16%.
